The text below walks through data of PubChem BioAssay (NCATS).

The test system of one assay is HEK293. As to the kind of experiment: Cytotoxic Profiling of Annotated Libraries Using Quantitative High-Throughput Screening (AID 1296008). As to conditions: Five cell lines viability, CellTiter-Glo ATP luminescence, 48-72 h; max response: stronger effect = lower value. The method, boiled down: (§1)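 Cells exposed to compounds for 48 or 72 hr at 37 degrees Celsius. Viability read as ATP-coupled luminescence with CellTiter-Glo after 10 min at room temperature.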
(In general: Cellular ATP, detected with luciferase, serves as a proxy for viable cell number.)

Assay [1] relates to HaCat. Described as above. As to conditions: Five cell lines viability, CellTiter-Glo ATP luminescence, 48-72 h; max response: stronger effect = lower value. In short, it runs like this: as §1
A further assay deals with NIH3T3. Described as above. As to conditions: Five cell lines viability, CellTiter-Glo ATP luminescence, 48-72 h; max response: stronger effect = lower value. The method, boiled down: as §1
The test system of a further assay is MCC-13. Put plainly: qHTS assay to identify novel small-molecules to repurpose for Merkel cell carcinoma treatment (AID 1296009). To be noted: MCC and control cell lines, CellTiter-Glo viability, 72 h; series mostly up to 46 µM. In short, it runs like this: (§2)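 Cells were treated for 72 hr at 37 degree celsius with compounds in 8- or 11-point dose response. Viability was read by CellTiter-Glo luminescence, normalized to no-cell (cytotoxicity) and DMSO controls.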
Background: Quantitative high-throughput screening tests each substance at several concentrations.

The next assay has as its system MCC-26. The assay is described as above. To be noted: MCC and control cell lines, CellTiter-Glo viability, 72 h; series mostly up to 46 µM. In short, it runs like this: as §2
In another assay the test system is MKL-1. Described as above. As to conditions: MCC and control cell lines, CellTiter-Glo viability, 72 h; series mostly up to 46 µM. The method, boiled down:
as §2

The subject of another assay is MKL-2. Described as above. To be noted: MCC and control cell lines, CellTiter-Glo viability, 72 h; series mostly up to 46 µM. The method, boiled down:
as §2

A further assay deals with HEK293T. The assay is described as above. To be noted: MCC and control cell lines, CellTiter-Glo viability, 72 h; at 44.8 µM (top of the series) unless noted. In short, it runs like this:
as §2

The next assay has as its system KB-3-1. As to the kind of experiment: Cytotoxic Profiling of Annotated Libraries Using Quantitative High-Throughput Screening (AID 1296008). To be noted: Five cell lines viability, CellTiter-Glo ATP luminescence, 48-72 h; max response: stronger effect = lower value. The method, boiled down: as §1
Assay [2] has as its system HACAT. Put plainly: qHTS assay to identify novel small-molecules to repurpose for Merkel cell carcinoma treatment (AID 1296009). To be noted: MCC and control cell lines, CellTiter-Glo viability, 72 h; at 44.8 µM (top of the series) unless noted. The method, boiled down: as §2

Inconclusive results are not listed. A number with no mark means an inactive call. The source made the active and inactive calls. The call rests on the fitted dose curve; in most records, active means well fitted inhibition curve with a large enough effect; inconclusive means small, poorly fitted or top-dose-only effect; inactive means flat fitted curve, though single readings scatter.
Further: nearly all actives have a fitted effect of over 60% in size.
On the % scale 0 is the no-effect control and ±100 the full control effect; potency means the concentration at half of the fitted maximal effect.

With `O=C(O)CCCCCCCC(=O)O`, the figures for the max response in the assay on HEK293 and in the assay with HaCat [1] were 3% and 2.4%, respectively. In the assay on NIH3T3, the compound was classed as inactive. In addition, the Potency result with MCC-13, in the assay on MCC-26, with MKL-1 and in the assay on MKL-2 was “inactive” in each case.
For the compound `CCCN(CCC)C(=O)C(CCC(=O)O)NC(=O)c1ccccc1` (configuration not stated), the call in the assay on HEK293 and in the assay with HEK293T was inactive. Besides, the values for the max response in the assay with HaCat [1] and in the assay on NIH3T3 were 4.34% and -2.14%, respectively. Further, the Potency result in the assay with MCC-13, in the assay on MCC-26 and in the assay on MKL-2 was “inactive” throughout.
Consider `NC(N)=N/N=C/c1c(Cl)cccc1Cl`, for which the Potency in the assay on HEK293 is 18.8 µM (active). Further, the max response was -6.3% in the assay with HaCat [1], 0.665% in the assay on KB-3-1 and 3.93% in the assay with NIH3T3. For the same compound, the Potency result with MCC-13, with MCC-26 and with MKL-2 was “inactive” in each case.
In the case of `CC1=C(C)C(=O)C(CCCCC#CCCCC#CCO)=C(C)C1=O`, the Potency in the assay with HEK293 was 16.8 µM (active); in the assay with MKL-2 it was 26.6 µM (active). Besides, the max response with HaCat [1] is -15.6%; in the assay on KB-3-1 it was -7.44%; in the assay on NIH3T3, -8.8%. The Potency result with MCC-13 and with MCC-26 was “inactive” each time.
As for `O=C1CC2(CCCC2)CC(=O)N1CCCCN1CCN(c2ncccn2)CC1`, the max response with HEK293 was -2.12%; in the assay on NIH3T3 it was -6.17%. In addition, the compound was classed as inactive with HaCat [1] and with HACAT [2]. Also, the Potency result in the assay with MCC-13, in the assay on MCC-26, in the assay with MKL-1 and with MKL-2 was “inactive” throughout.
Regarding `CCN1CCC[C@H]1CNC(=O)c1c(O)c(Cl)cc(Cl)c1OC`, the compound was called inactive in the assay with HEK293, in the assay on HaCat [1], in the assay with HACAT [2] and in the assay with HEK293T. For the same compound, the max response in the assay with NIH3T3 was 1.49%. For the same compound, the Potency result with MCC-13, in the assay with MCC-26, in the assay on MKL-1 and in the assay with MKL-2 was “inactive” throughout.
For the compound `COC(=O)[C@@H](N)Cc1ccc(O)c(O)c1`, the max response was -4.7% with HEK293, 3.62% in the assay on HaCat [1] and -6.82% in the assay on NIH3T3. The Potency entry in the assay on MCC-13 and with MCC-26 was “inactive” in each case.
As to `CCOC(=O)c1cnc2c(cnn2CC)c1NN=C(C)C`, the max response in the assay with HEK293 was 2.79%; in the assay with HaCat [1] it was -11.8%; in the assay on NIH3T3, -3.28%. The Potency result with MCC-13 and with MCC-26 was “inactive” throughout.
In the case of `NC(N)=NC(=O)Cc1c(Cl)cccc1Cl`, the Potency with HEK293 was 8.41 µM (active). Also, the max response was -14.8% in the assay with HaCat [1] and 3.43% in the assay with NIH3T3. For the same compound, the Potency entry with MCC-13, in the assay with MCC-26, with MKL-1 and in the assay on MKL-2 was “inactive” each time.
`CN=C(NC#N)NCCSCc1nc[nH]c1C`: the result in the assay on HEK293, in the assay with HaCat [1], in the assay on HACAT [2] and in the assay with HEK293T was inactive. Also, the max response in the assay on NIH3T3 was -0.832%. For the same compound, the Potency result with MCC-13, in the assay with MCC-26, in the assay with MKL-1 and in the assay on MKL-2 was “inactive” in each case.
With `CC(C)(Oc1ccc(CCNC(=O)c2ccc(Cl)cc2)cc1)C(=O)O`, the max response in the assay with HEK293 was -102%. Also, the result in the assay on HaCat [1], in the assay with NIH3T3 and in the assay on HACAT [2] was inactive. Also, the Potency result in the assay with MCC-13, in the assay on MCC-26, in the assay with MKL-1 and with MKL-2 was “inactive” in each case.
Take `CC(=O)OCC1=C(C(=O)O)N2C(=O)[C@@H](NC(=O)Cc3cccs3)[C@H]2SC1`: in the assay on HEK293, the max response was -2.75%. Moreover, the result in the assay on HaCat [1], in the assay with NIH3T3 and in the assay with HACAT [2] was inactive. In addition, the Potency entry in the assay with MCC-13, in the assay on MCC-26, with MKL-1 and with MKL-2 was “inactive” each time.
On to `CC(=O)[C@]1(O)Cc2c(O)c3c(c(O)c2[C@@H](O[C@H]2C[C@H](N)[C@H](O)[C@H](C)O2)C1)C(=O)c1ccccc1C3=O`, for which the Potency in the assay with HEK293 was 0.0335 µM (active); in the assay on HaCat [1], 0.0596 µM (active); in the assay on NIH3T3, 0.0841 µM (active); in the assay on MCC-13, 3.76 µM (active); in the assay with MCC-26, 1.33 µM (active); in the assay with MKL-1, 0.119 µM (active). The Potency with MKL-2 is 0.0944 µM (active).
With `CN(C)CCOC(=O)COc1ccc(Cl)cc1`, the max response was 2.83% with HEK293 and 0.547% in the assay with NIH3T3. For the same compound, the compound was called inactive in the assay with HaCat [1] and in the assay on HACAT [2]. The Potency entry in the assay with MCC-13, in the assay with MCC-26, in the assay on MKL-1 and in the assay with MKL-2 was “inactive” in each case.
Take `Nc1c2c(nc3ccccc13)CCCC2O` (configuration not stated): the compound was classed as inactive in the assay on HEK293, in the assay with HaCat [1], in the assay on HACAT [2] and with HEK293T. Also, the max response in the assay on NIH3T3 is 4.53%. Moreover, the Potency entry in the assay on MCC-13, in the assay with MCC-26, with MKL-1 and in the assay on MKL-2 was “inactive” throughout.
Regarding `Cc1nnc(SCC2=C(C(=O)O)N3C(=O)[C@@H](NC(=O)Cn4cnnn4)[C@H]3SC2)s1`, the outcome with HEK293, with HaCat [1], in the assay with HACAT [2] and with HEK293T was inactive. The max response with NIH3T3 is -2.45%. Moreover, the Potency result with MCC-13, with MCC-26 and with MKL-1 was “inactive” throughout. Also, in the assay with MKL-2, the Potency was 13.3 µM (active).
As for `CN1C(=O)CC[C@H]1c1cccnc1`, the max response was -8.79% in the assay on HEK293 and -5.17% in the assay on NIH3T3. For the same compound, the result with HaCat [1] and in the assay on HACAT [2] was inactive. For the same compound, the Potency result with MCC-13, in the assay with MCC-26 and with MKL-2 was “inactive” in each case.
On to `Nc1ncn([C@@H]2O[C@H](CO)[C@@H](O)[C@H]2O)c(=O)n1`, for which, in the assay on HEK293, the Potency is 3.35 µM (active). Moreover, the max response in the assay with HaCat [1] is -18.5%; in the assay with NIH3T3 it was -10.9%.
Consider `CCCCCN(CCCCC)C(=O)C(CCC(=O)O)NC(=O)c1ccc(Cl)c(Cl)c1` (configuration not stated), for which the max response in the assay with HEK293 is -9.3%; in the assay on NIH3T3, -0.48%. The compound was called inactive in the assay on HaCat [1] and in the assay with HACAT [2]. In addition, the Potency result in the assay with MCC-13, in the assay with MCC-26, in the assay on MKL-1 and with MKL-2 was “inactive” in each case.
As for `O=C(O)CN(CCN(CC(=O)O)CC(=O)O)CCN(CC(=O)O)CC(=O)O`, the call in the assay on HEK293 was inactive. The max response in the assay with HaCat [1] was -15.5%; in the assay with KB-3-1 it was 28.9%. The outcome with HEK293T is “inactive [at 17.4 µM]”. Moreover, the Potency result in the assay with MCC-13, in the assay on MCC-26, in the assay with MKL-1 and in the assay with MKL-2 was “inactive” in each case.
With `CCN(Cc1ccncc1)C(=O)C(CO)c1ccccc1` (configuration not stated), the max response in the assay with HEK293 was -10.1%; with NIH3T3 it was -10.9%. For the same compound, the result in the assay on HaCat [1] and in the assay with HACAT [2] was inactive. The Potency entry in the assay on MCC-13, in the assay with MCC-26, in the assay with MKL-1 and in the assay on MKL-2 was “inactive” in each case.
As for `FC(F)(F)c1ccccc1-n1ccnc1`, the results for the max response with HEK293 and with NIH3T3 were -1.59% and -5.68%, respectively. Also, the compound was called inactive in the assay on HaCat [1] and in the assay with HACAT [2]. Besides, the Potency result with MCC-13, with MCC-26, in the assay with MKL-1 and in the assay with MKL-2 was “inactive” in each case.
